Records with an inconclusive call do not appear. Active and inactive are the calls of the source. Unless noted, the call rests on the fitted dose curve; in most records, active means well fitted curve in either direction with a large enough effect (not every such curve was filed as active); inconclusive means small, poorly fitted or top-dose-only effect, or another doubt; inactive means flat fitted curve, though single readings scatter.
Experiments:
[1] = molecular target: Lysosomal acid glucosylceramidase (Homo sapiens) (UniProt P04062); experiment: Glucocerebrosidase-p2 (AID 348; in the data active means potency below about 10 µM; further: potency means the concentration at half of the fitted maximal effect); details: purified GBA, blue fluorogenic substrate, 40 min
Summary of the method: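 Normal human glucocerebrosidase (0.2 nM) with blue fluorogenic substrate (80 uM final) in citrate/phosphate pH 5.9 with 10mM sodium taurocholate, 0.01% tween-20; 40 min RT, NaOH/glycine stop; fluorescence Ex 365/Em 440; AC50 from a titration from 0.6 nM upwards.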

[2] = AP1 Signaling Pathway (AID 357); details: ME-180 AP-1-bla reporter, EGF-induced, beta-lactamase ratio, 5 h; at 7.69 µM (top of the series) unless noted;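 further: ME-180 reporter cells stimulated with EGF at its EC50 level; on the % scale 0 is the no-effect control and ±100 the full control effect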
Summary of the method: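 A ratiometric CCF4 readout (405 nm excitation; 460 and 530 nm emission) quantified AP-1-driven beta-lactamase in ME-180 cells after 5 h with compound and EC50 EGF; AC50 values were derived for activators and inhibitors.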

[3] = molecular target: Cytochrome P450 1A2 (Homo sapiens) (UniProt P05177); experiment: p450-cyp1a2 (AID 410; calls by dose curve; further: potency means the concentration at half of the fitted maximal effect;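 on activity change, negative = inhibition: -100% = full effect of reference inhibitor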); details: recombinant CYP1A2, luciferin-ME demethylation, luminescence; series mostly up to 57 µM
Summary of the method: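 O-Demethylation of luciferin 6' methyl ether by human CYP1A2 is monitored as luciferase luminescence. Substrate sits at Km (100uM); enzyme is 20nM. Values are scaled to 57 uM furafylline as maximal inhibition.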

[4] = NFAT Signaling Pathway (AID 444); details: Jurkat NFAT-bla M1, carbachol, beta-lactamase ratio, 5 h; at 7.69 µM (top of the series) unless noted;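 further: carbachol stimulus at about its EC50 of 1 µM final; on the % scale 0 is the no-effect control and ±100 the full control effect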
Summary of the method: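 Read-out: CCF4 FRET ratio (460 nm/530 nm) after 1 h RT dye loading, used for %activity and AC50 from titration series. Cells: Jurkat NFAT-β-lactamase/M1 line, treated with compound plus 1 uM carbachol for 5 h, 37 °C.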

[5] = Stat Signaling Pathway (AID 446); details: ME-180 SIE beta-lactamase reporter, IL-6 stimulated, 5 h; at 7.69 µM (top of the series) unless noted;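 further: ME-180 cervical cancer cells given 40 pM IL-6 alongside compound; SIE-controlled beta-lactamase reporter measured as 460/530 nm FRET emission ratio; on the % scale 0 is the no-effect control and ±100 the full control effect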
Summary of the method: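 Overnight-plated ME-180 cells bearing a STAT Inducible Element beta-lactamase reporter; 5 h co-exposure to compound and 40 pM IL-6; values normalized to 300 pM IL-6 and 125 nM JAK inhibitor controls.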

[6] = molecular target: Glucocorticoid receptor (Homo sapiens) (UniProt P04150); experiment: GR-EFC Redistribution (AID 451; calls by dose curve; further: potency means the concentration at half of the fitted maximal effect); details: CHO-K1 GR-EFC translocation, beta-gal luminescence, 2 h
Summary of the method: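 Translocation of GR-ED fusion to nuclear EA restores b-gal, read by luminescence after 1 h room-temperature detection. Engineered CHO-K1 biosensor cells, 1,000/well, exposed 2 h at 37 C to titrations up to 46 uM final.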

[7] = molecular target: 3',5'-cyclic-AMP phosphodiesterase 4B (Homo sapiens) (UniProt Q07343); experiment: qHTS Assay for Inhibitors of PDE-IV (AID 607; active means well fitted activation curve with a large enough effect in the main read-out, with a control signal flat, not every such curve was filed as active; further: % of control where 0% means no effect); details: HEK293 ACTOne CNG channel cells, membrane potential fluorescence; series mostly up to 22.9 µM
Summary of the method: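 Live HEK293 cells with a modified cyclic nucleotide-gated (CNG) channel report intracellular cAMP via membrane-potential dye fluorescence (ex 535/em 590 nm). Endogenous PDE-IV was targeted. Compounds were tested at up to 22.9 uM final; RO 20-1724 100 uM served as control.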

[8] = molecular target: Cytochrome P450 3A4 (Homo sapiens) (UniProt P08684); experiment: qHTS Assay for Inhibitors and Substrates of Cytochrome P450 3A4 (AID 884; active means well fitted curve in the direction sought with a large enough effect; an effect the other way counts as inactive or inconclusive; further: nearly all actives have a fitted effect of over 50% in size; further: potency means the concentration at half of the fitted maximal effect); details: recombinant CYP3A4, Luciferin-PPXE luminescence; series mostly up to 57.1 µM
Summary of the method: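 Luminescent readout of luciferin produced by CYP3A4 (20 nM) dealkylation of Luciferin-PPXE, 25 uM (its KM). NADPH-driven reaction ran 60 min at RT after 10 min compound preincubation; data scaled to 57 uM ketoconazole as 100% inhibition.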

[9] = molecular target: Cytochrome P450 3A4 (Homo sapiens) (UniProt P08684); experiment: qHTS Assay for Activators of Cytochrome P450 3A4 (AID 885; active means well fitted curve in the direction sought with a large enough effect; an effect the other way counts as inactive or inconclusive; further: nearly all actives have a fitted effect of over 65% in size; further: potency means the concentration at half of the fitted maximal effect); details: recombinant CYP3A4, Luciferin-PPXE luminescence, 60 min; series mostly up to 57.1 µM
Summary of the method: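 Using 20nM recombinant human CYP3A4 in potassium phosphate (200mM), substrate Luciferin-PPXE at 25uM, luminescent luciferin detection followed a 60-min RT NADPH reaction; data scaled to 57 uM ketoconazole.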

[10] = qHTS Assay for Lipid Storage Modulators (AID 1519; calls by dose curve); details: Drosophila S3 cells, BODIPY lipid droplet/cell ratio, laser cytometry, cells loaded with oleic acid; for activity change, negative = inhibition: at 57.5 µM (top of the series)
Summary of the method: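 Cells seeded at 5,000 per well were treated with compounds over a concentration series and loaded with oleic acid (400 uM, as added). Lipid droplet fluorescence (488 nm excitation, 500-530 nm channel) was read by laser-scanning cytometry and normalized to 20 uM Triacsin C.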

[11] = Primary qHTS for small molecule stabilizers of the endoplasmic reticulum resident proteome: Secreted ER Calcium Modulated Protein (SERCaMP) assay (AID 1508630; active means well fitted curve in the direction sought with a large enough effect; an effect the other way counts as inactive or inconclusive; further: on the % scale 0 is the no-effect control and ±100 the full control effect); details: SH-SY5Y GLuc-SERCaMP (Gaussia luciferase released on ER calcium loss) secretion, thapsigargin, luminescence; series mostly up to 38.4 µM
Summary of the method: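 The SH-SY5Y reporter protocol was run at 3 concentrations up to 38.3 uM (primary) or 11 concentrations (follow-up): 16 h compound, 100 nM thapsigargin for 4 h, then extracellular luciferase luminescence.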

[12] = molecular target: Mitogen-activated protein kinase 10 (Mus musculus) (UniProt Q61831); experiment: JNK3 AlphaScreen Assay (AID 530); details: JNK3 lysate, c-Jun phosphorylation; series mostly up to 57.1 µM
Summary of the method: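 qHTS titrations with 15 min compound pre-incubation before adding ATP (10 uM final). Read-out: AlphaScreen of Ser73-phosphorylated biotin-GST-cJun using HepG2 lysate JNK3 activated by IL-1β and TNFα.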

[13] = molecular target: Cytochrome P450 2D6 (Homo sapiens) (UniProt P10635); experiment: qHTS Assay for Inhibitors and Substrates of Cytochrome P450 2D6 (AID 891; active means well fitted curve in the direction sought with a large enough effect; an effect the other way counts as inactive or inconclusive; further: potency means the concentration at half of the fitted maximal effect; nearly all actives have a fitted effect of over 60% in size); details: recombinant CYP2D6, luciferin-ME EGE luminescence; series mostly up to 57.1 µM
Summary of the method: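 Luminescent read-out of luciferin formed by 5 nM human CYP2D6 demethylating 30 uM Luciferin-ME EGE (Km level) over 60 min at room temperature after NADPH regeneration addition. Data normalized to full inhibition by 1.43 uM quinidine.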

[14] = molecular target: Glucocorticoid receptor (Homo sapiens) (UniProt P04150); experiment: GR-GFP Redistribution (AID 450;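 active means compounds whose dose series gives a full or clear partial fitted curve of increased nuclear translocation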; further: potency means the concentration at half of the fitted maximal effect); details: U2OS GR-GFP nuclear translocation, laser cytometry, 2 h
[15] = qHTS Assay for Identification of Small Molecule Agonists for Hypoxia Response Element Signaling Pathway (AID 914; active means well fitted activation curve with a large enough effect in the signal ratio, with a control signal flat, not every such curve was filed as active; the % refers to the signal ratio; further: potency means the concentration at half of the fitted maximal effect); details: ME-180 (cervical carcinoma) HRE-bla reporter, beta-lactamase ratio, CoCl2, 17 h; activation: stronger effect = higher value
Summary of the method: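 In Opti-MEM containing 0.5% dialyzed FBS and 10 mM HEPES, ME-180 HRE-bla cells received a compound titration and EC50 CoCl2. They were incubated 17 hours, then CCF4-loaded 2.5 hours at room temperature before ratio reading.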

[16] = molecular target: Cytochrome P450 2C9 (Homo sapiens) (UniProt P11712); experiment: qHTS Assay for Inhibitors and Substrates of Cytochrome P450 2C9 (AID 883; active means well fitted curve in the direction sought with a large enough effect; an effect the other way counts as inactive or inconclusive; further: potency means the concentration at half of the fitted maximal effect; nearly all actives have a fitted effect of over 60% in size); details: recombinant CYP2C9, luciferin-H luminescence, 60 min; series mostly up to 57.1 µM
Summary of the method: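 Inhibition of CYP2C9 is scored as loss of luminescence, with 57uM sulphaphenazole defining 100% inhibition. Substrate Luciferin-H is used at 100uM, equal to its KM; enzyme at 10nM in 25mM KPO4, 60 min at 37C with NADPH regeneration.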

[17] = measured here: cell count channel max response
[18] = measured here: lipid channel max response

Chain of Cytochrome P450 3A4 (Homo sapiens) (P08684 whole entry, looked up): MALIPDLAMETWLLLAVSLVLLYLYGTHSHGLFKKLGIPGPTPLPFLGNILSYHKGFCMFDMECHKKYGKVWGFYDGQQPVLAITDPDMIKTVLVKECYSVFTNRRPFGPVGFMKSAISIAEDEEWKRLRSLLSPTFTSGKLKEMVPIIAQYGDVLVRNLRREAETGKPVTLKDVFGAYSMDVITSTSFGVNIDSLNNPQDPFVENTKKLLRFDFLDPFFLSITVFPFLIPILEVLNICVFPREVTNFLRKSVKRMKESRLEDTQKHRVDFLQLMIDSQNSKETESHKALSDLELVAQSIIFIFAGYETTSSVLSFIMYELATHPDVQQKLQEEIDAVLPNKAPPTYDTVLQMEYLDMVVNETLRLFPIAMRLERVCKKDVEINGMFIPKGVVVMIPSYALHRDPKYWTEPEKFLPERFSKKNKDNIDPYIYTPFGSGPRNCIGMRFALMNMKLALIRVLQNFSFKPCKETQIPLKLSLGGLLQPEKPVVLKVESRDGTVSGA
Chain of Lysosomal acid glucosylceramidase (Homo sapiens) (P04062 whole entry, looked up): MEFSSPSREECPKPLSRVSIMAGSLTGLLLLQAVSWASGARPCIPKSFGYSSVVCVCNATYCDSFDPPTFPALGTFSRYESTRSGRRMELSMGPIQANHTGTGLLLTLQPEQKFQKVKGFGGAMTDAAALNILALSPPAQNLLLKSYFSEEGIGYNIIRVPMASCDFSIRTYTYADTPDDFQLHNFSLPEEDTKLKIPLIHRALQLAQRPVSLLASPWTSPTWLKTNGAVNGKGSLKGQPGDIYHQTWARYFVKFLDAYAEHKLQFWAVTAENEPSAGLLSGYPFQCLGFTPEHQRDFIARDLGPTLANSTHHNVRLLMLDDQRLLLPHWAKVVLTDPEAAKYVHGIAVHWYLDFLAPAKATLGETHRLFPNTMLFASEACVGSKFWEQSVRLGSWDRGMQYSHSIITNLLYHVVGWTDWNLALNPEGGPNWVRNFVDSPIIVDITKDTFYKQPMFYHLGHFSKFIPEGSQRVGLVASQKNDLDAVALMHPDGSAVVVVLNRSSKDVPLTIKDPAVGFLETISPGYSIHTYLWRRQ
Chain of 3',5'-cyclic-AMP phosphodiesterase 4B (Homo sapiens) (Q07343 whole entry, looked up): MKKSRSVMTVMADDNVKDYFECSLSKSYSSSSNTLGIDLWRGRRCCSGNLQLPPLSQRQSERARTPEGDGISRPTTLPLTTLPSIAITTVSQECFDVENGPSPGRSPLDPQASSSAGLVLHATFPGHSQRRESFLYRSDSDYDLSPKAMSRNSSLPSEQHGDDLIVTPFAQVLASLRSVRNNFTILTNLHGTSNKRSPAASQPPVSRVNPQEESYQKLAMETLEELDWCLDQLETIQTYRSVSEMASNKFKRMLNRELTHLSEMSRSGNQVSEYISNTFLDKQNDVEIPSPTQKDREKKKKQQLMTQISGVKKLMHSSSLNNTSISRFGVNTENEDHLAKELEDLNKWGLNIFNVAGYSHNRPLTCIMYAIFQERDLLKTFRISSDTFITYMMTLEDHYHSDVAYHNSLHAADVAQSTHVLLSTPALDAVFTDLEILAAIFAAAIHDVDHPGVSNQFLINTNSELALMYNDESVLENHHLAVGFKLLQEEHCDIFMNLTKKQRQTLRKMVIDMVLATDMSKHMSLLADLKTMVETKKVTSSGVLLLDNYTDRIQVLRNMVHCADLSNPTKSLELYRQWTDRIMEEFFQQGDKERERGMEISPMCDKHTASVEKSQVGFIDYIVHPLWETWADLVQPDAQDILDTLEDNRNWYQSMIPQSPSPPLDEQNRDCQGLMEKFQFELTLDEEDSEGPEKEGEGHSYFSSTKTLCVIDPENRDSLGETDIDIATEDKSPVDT
Chain of Cytochrome P450 1A2 (Homo sapiens) (P05177 whole entry, looked up): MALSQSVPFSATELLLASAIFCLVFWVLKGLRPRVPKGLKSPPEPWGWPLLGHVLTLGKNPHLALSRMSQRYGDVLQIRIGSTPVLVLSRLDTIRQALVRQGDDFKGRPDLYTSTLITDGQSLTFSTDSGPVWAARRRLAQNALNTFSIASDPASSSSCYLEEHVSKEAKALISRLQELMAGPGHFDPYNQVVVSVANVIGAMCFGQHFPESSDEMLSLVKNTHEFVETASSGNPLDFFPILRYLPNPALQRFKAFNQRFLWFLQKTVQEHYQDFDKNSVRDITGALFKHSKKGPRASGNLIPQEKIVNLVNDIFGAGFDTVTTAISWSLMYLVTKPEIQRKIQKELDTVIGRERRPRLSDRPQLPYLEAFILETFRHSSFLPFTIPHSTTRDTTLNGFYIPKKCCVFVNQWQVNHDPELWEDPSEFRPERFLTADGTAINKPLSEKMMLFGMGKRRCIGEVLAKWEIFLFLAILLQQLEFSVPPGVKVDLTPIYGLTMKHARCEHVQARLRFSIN
Chain of Glucocorticoid receptor (Homo sapiens) (P04150 whole entry, looked up, the tested form may be a part): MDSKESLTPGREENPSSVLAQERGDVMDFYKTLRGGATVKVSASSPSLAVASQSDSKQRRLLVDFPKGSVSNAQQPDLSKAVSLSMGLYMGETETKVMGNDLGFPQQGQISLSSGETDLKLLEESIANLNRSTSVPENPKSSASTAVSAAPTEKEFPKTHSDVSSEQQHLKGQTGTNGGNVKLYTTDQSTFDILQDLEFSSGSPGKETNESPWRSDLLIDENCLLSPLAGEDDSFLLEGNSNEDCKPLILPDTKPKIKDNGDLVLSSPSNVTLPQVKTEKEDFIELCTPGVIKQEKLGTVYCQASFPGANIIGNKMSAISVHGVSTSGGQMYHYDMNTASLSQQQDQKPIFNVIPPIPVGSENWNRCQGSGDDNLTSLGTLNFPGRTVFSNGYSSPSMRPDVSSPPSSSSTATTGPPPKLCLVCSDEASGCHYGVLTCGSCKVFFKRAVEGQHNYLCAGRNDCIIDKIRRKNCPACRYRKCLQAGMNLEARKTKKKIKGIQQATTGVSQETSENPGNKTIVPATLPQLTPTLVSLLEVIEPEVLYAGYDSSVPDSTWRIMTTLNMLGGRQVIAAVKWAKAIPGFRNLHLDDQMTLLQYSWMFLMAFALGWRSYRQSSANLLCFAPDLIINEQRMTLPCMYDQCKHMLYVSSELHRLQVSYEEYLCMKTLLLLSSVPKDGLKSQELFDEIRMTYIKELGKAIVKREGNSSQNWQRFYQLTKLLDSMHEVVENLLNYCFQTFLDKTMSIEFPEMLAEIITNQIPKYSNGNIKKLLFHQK
Chain of Cytochrome P450 2D6 (Homo sapiens) (P10635 whole entry, looked up): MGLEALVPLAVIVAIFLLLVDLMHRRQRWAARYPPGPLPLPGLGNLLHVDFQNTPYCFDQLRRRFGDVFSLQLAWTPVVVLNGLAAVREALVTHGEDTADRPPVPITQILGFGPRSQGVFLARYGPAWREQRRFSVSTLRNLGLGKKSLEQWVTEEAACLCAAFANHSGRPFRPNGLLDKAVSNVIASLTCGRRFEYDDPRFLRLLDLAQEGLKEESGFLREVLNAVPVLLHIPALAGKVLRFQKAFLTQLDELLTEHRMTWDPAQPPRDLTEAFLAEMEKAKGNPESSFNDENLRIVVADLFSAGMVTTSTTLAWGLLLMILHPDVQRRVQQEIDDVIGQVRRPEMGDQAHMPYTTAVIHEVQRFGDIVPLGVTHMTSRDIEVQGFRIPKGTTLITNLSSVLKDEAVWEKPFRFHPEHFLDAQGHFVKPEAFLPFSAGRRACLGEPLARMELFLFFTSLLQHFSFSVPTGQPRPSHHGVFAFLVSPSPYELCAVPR
Chain of Cytochrome P450 2C9 (Homo sapiens) (P11712 whole entry, looked up): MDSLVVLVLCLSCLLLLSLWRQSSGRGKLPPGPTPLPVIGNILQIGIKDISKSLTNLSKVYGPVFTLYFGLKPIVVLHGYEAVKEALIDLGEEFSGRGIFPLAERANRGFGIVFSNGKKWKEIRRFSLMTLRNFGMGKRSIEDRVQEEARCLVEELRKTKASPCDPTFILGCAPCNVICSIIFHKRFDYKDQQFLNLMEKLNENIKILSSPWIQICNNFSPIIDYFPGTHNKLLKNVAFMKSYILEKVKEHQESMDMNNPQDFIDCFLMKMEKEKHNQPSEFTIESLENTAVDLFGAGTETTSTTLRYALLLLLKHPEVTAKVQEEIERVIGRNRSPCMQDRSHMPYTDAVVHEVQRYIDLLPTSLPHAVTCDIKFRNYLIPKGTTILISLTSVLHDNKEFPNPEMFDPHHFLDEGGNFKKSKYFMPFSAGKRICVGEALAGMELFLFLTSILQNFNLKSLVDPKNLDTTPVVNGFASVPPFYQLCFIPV

O=C(Oc1ccccc1)N1CCC2(CC1)CN(c1ccccc1)C2
-10.5%: max response [10, 17]
inactive: Potency [1] > 11.4 µM | activity change, negative = inhibition [2] 3.75% | activity change, negative = inhibition [4] -1.1% | activity, negative = inhibition [5] -0.517% | Potency [6] > 46 µM | Potency [7] | Potency [8] | activity change, negative = inhibition [10] 1.33% | Potency [11]
-7.26%: max response [10, 18]
active: Potency [3] 15.8 µM | Potency [9] 15.8 µM

COC(=O)N1CCC[C@@]2(CCN(C(c3ccccc3)c3ccccc3)C2)C1
active: Potency [3] 12.6 µM | Potency [13] 2 µM
6.34%: max response [10, 17]
inactive: Potency [1] > 11.4 µM | activity change, negative = inhibition [2] -2.49% | activity change, negative = inhibition [4] -6.57% | activity, negative = inhibition [5] 3.94% | Potency [6] > 46 µM | outcome [12] | activity change, negative = inhibition [10] -5.11% | Potency [11]
4.63%: max response [10, 18]

COc1ccc(C(=O)N2CCC3(CC2)CN(C(=O)Nc2cccc(C#N)c2)C3)cc1
inactive: Potency [1] > 11.4 µM | activity change, negative = inhibition [2] -3.72% | Potency [3] | activity change, negative = inhibition [4] 16.2% | Potency [6] > 46 µM | outcome [12] | Potency [7] | Potency [9] | activity change, negative = inhibition [10] 6.5% | Potency [11]
18.3%: max response [10, 18]
13.9%: max response [10, 17]

N#CCCn1c(=O)c(-c2cccs2)nc2cnc(OCc3ccccc3)nc21
inactive: Potency [1] > 11.4 µM | activity change, negative = inhibition [2] 9.62% | activity change, negative = inhibition [4] 6.28% | Potency [14] > 9.22 µM | Potency [6] > 46 µM | outcome [12] | Potency [7] | activity change, negative = inhibition [10] -2.65% | Potency [11]
active: Potency [3] 3.98 µM | Potency [15] 3.16 µM
0.666%: max response [10, 17]
1.75%: max response [10, 18]

O=C(c1ccco1)N1CCC2(CC1)CCN(c1cccc(-c3ccccc3)c1)CC2
active: Potency [3] 15.8 µM
-0.036%: max response [10, 17]
9.11%: max response [10, 18]
inactive: Potency [1] > 11.4 µM | activity change, negative = inhibition [2] 8.59% | activity change, negative = inhibition [4] -13.9% | activity, negative = inhibition [5] -16.1% | Potency [6] > 46 µM | Potency [7] | activity change, negative = inhibition [10] 5.77% | Potency [11]

O=C(Nc1cccc(F)c1)N1CCCC2(CCN(C(=O)c3ccncc3)CC2)C1
28.5%: max response [10, 18]
inactive: Potency [1] > 11.4 µM | activity change, negative = inhibition [2] -4.33% | activity change, negative = inhibition [4] -19.9% | Potency [6] > 46 µM | outcome [12] | Potency [7] | Potency [9] | activity change, negative = inhibition [10] 6.14% | Potency [11]
19.3%: max response [10, 17]
active: Potency [3] 12.6 µM | Potency [16] 79.4 nM | Potency [8] 6.31 µM

COCC(=O)N1CCC2(CCCN(Cc3cc(C(F)(F)F)cc(C(F)(F)F)c3)C2)CC1
26.3%: max response [10, 17]
inactive: Potency [1] > 11.4 µM | activity change, negative = inhibition [2] -15.5% | Potency [3] | activity change, negative = inhibition [4] -0.717% | activity, negative = inhibition [5] 3.96% | outcome [12] | Potency [7] | Potency [9] | activity change, negative = inhibition [10] -0.278% | Potency [11]
28.3%: max response [10, 18]
